In PubChem BioAssay (NCI):
The panel holds about 83,000 compounds, 20% with a hit somewhere; the sample as a whole holds those more often.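 Cell lines were cultured in 96-well plates, exposed to a single compound concentration, and assessed for percent growth 48 hours later.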 A number with no mark means an inactive call. Rule for the calls: active = growth percent below 10; inactive = the rest.

Test system: BT-549 breast
Assay: NCI-60 one-dose screen, 48 h (100 = growth as untreated, 0 = no growth, -100 = all killed)
Conditions: 10 µM unless noted

Row | Structure (SMILES) | growth
1 | CC(=O)CC(=O)SC1=NCCS1 | 116%
2 | CCCCCCCCCCCCCCNC(=O)Nc1ccc(Cl)c(Cl)c1 | 24.7%
3 | O=S(=O)(NCc1ccccc1)c1ncnc2nc[nH]c12 | 93.7%
4 | Cc1cc(-c2ccc(N=Nc3c(S(=O)(=O)O)cc4cc(S(=O)(=O)O)cc(N)c4c3O)c(C)c2)ccc1N=Nc1cc(S(=O)(=O)O)c2ccccc2c1O | 107%
5 | CC1=C/C(=C(\c2cc(C)c(O)c(C(=O)O)c2)c2c(Cl)cccc2Cl)C=C(C(=O)O)C1=O | 99.3%
6 | O=C(Nc1ccccc1)Nc1ccc(C(=O)/C=C/c2ccc(N3CCCC3)cc2)cc1 | 93.3%
7 | CC(C)(C)c1cc(C(=O)Nc2ccc(C(=O)NCCN)cc2)cc(C(C)(C)C)c1 | 87.6%
8 | C[C@@H]1C[C@H]2C(=O)O[C@@H](C)[C@H](NC(=O)[C@H](Cc3cc(F)cc(F)c3)NC(=O)Nc3ccc(Cl)cc3F)C(=O)N3C[C@H](O)C[C@H]3C(=O)N3CCN(C)C[C@H]3C(=O)N[C@@H](C)C(=O)N2C1 | 14.9%
9 | C=C(C)[C@@H]1CC[C@]2(COC(=O)c3ccccc3C(=O)O)CC[C@]3(C)[C@H](CC[C@@H]4[C@@]5(C)CC[C@H](OC(=O)c6ccccc6C(=O)O)C(C)(C)[C@@H]5CC[C@]43C)[C@@H]12 | 28.1% [100 µM]
10 | C[C@H]1[C@H](C)CC[C@]2(C(=O)N3CCN(C)CC3)CC[C@]3(C)C(=CC[C@@H]4[C@@]5(C)C/C(=C/c6ccco6)C(=O)C(C)(C)[C@@H]5CC[C@]43C)[C@H]12 | 50.8% [100 µM]
